# Shown are actives, neighbours in structure and some others; about 3.5% of the full set was active somewhere.
# MITF inh: human MITF inhibition, primary screen | AlphaScreen MITF homodimerization, bead proximity signal | inhibition, % at 2.6 µM | 650,000 compounds, 0.91% hits; in the data active = inhibition above about 50%;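 also: 0% = vehicle wells with protein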
# Target sequence (O75030 whole entry, looked up): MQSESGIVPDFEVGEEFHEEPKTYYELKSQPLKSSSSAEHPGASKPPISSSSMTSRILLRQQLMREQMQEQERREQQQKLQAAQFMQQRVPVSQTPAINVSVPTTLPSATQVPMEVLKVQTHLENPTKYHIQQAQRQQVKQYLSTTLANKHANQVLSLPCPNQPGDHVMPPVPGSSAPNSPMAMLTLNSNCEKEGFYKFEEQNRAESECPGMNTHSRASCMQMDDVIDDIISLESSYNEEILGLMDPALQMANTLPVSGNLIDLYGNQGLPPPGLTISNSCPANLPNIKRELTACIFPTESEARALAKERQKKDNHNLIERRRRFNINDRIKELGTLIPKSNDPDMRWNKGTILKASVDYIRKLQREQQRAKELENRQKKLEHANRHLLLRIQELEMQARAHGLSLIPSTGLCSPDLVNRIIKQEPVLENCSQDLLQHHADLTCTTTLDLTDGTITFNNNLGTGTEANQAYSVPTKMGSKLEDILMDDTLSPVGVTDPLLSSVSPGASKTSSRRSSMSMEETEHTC
# GPR151 ag: human GPR151 activation. Q8TDV0. PathHunter beta-arrestin GPR151 cells, luminescence. activation, % at 11.2 µM. 650,000 compounds, 1% hits. AID 1508602; in the data active = activation above about 4.9%;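 also: 0% = median of compound wells and 100% = cells with positive control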
# TEAD-YAP block: TEAD-YAP interaction inhibition; HEK-TIYL cells, TEAD-Gal4/YAP UAS-luciferase luminescence; 640,000 compounds, 1.4% hits; AID 1259422; inhibition, % at 9.12 µM; in the data active = inhibition above about 32%;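 also: 0% = median of test compound wells and 100% = reference inhibitor wells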
# FBW7 activator: activators of human E3 ligase FBW7; Q969H0; AlphaScreen FBW7–phospho-cyclin E peptide binding, activator screen; normalized activity (activation), % at 26.1 µM; 650,000 compounds, 0.13% hits; AID 1259310; in the data active = normalized activity above about 1.9%;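 also: purified mutant Fbw7 with reduced substrate affinity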
# MITF confirm: confirmation of human MITF inhibitors; shares compounds with MITF inh; AlphaScreen MITF homodimerization, biotin/His-MITF beads; inhibition, % at 2.6 µM; 4,700 compounds, 16% hits;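 active = inhibition above a cutoff derived from the DMSO control wells, cut at about 28% in these data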;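 also: 0% = MITF dimer wells with DMSO only; inhibitors lower the bead chemiluminescence by keeping MITF from dimerizing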
# AlphaScreen DR: counter-screen: compounds optically interfering with AlphaScreen; AID 1259373; 480 compounds, 6% hits; IC50, µM; shares compounds with MITF inh; AlphaScreen optical interference counterscreen, cell-free; call rule not given here
# AS interf ctr: counter-screen: compounds optically interfering with AlphaScreen; shares compounds with MITF inh; LysRS AlphaScreen counterscreen, signal interference, triplicate; inhibition, % at 2.6 µM; 4,700 compounds, 7.6% hits; AID 1259376;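 active = inhibition above a cutoff derived from the DMSO control wells, cut at about 30% in these data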
# The depositor's hits bear a star; / = no result given.
SMILES,MITF inh,GPR151 ag,TEAD-YAP block,FBW7 activator,MITF confirm,AS interf ctr,others
CN(C)c1ccc(NC2CC(=O)N(c3ccc(O)cc3)C2=O)cc1 (centres undefined),71*,2,12,0,30*,31*,
O=C(CNCCc1ccc(Cl)cc1)Nc1ccc(C(=O)N2CCCCC2)cc1,58*,0,6,0,9,21,
O=C(NCc1nc(-c2ccc(Cl)cc2)no1)c1ccc(Br)o1,5,1,1,0,/,/,
C/C(=N\Nc1nc2ccccc2[nH]1)c1ccccn1,105*,-5,74*,-1,110*,99*,
CCN(CC(=O)Nc1cccc(OC)c1)Cc1cc(=O)oc2cc(NC(C)=O)ccc12,54*,-1,8,0,24,-6,
CO[C@H]1O[C@@H]2O[C@@]3(C)CC[C@H]4[C@H](C)CC[C@@H]([C@H]1C)[C@@]24OO3,9,1,2,0,/,/,
c1cncc(-c2nc(NCCCn3ccnc3)cc(-c3ccncc3)n2)c1,13,-1,13,-1,/,/,
COc1ccc(OC)c(C2C=C(c3cccnc3)Nc3ncnn32)c1 (centres undefined),-4,-1,22,0,/,/,
CN(C)CCNCCCOc1ccccc1,56*,-2,11,0,5,16,
CC(C)Oc1cccc2c1CCN(Cc1ccccc1F)C2=O,-7,-1,-7,0,/,/,
CCc1ccc(CN2CCN(C3CCC(C)CC3)CC2)cc1 (centres undefined),69*,0,-4,0,0,5,
COc1ccc(CCNC(=O)c2cc(Nc3ccnn3C)nc3ccccc23)cc1,69*,-2,-4,0,0,-2,
NC(=O)c1ccc2nc(-c3cccs3)sc2c1,73*,-8,33*,0,60*,6,AlphaScreen DR=>6.2
Oc1c(Br)cc(/C=C/c2ccc3cccc(O)c3n2)cc1Br,7,-1,17,0,/,/,
CC(=O)NC1(c2ccccc2)CCN(C(=O)N2CCOCC2)CC1,82*,0,7,1,11,16,
NC(C(=O)N1CCC(Nc2ccc3[nH]ncc3c2)CC1)c1ccc(Cl)cc1 (centres undefined),74*,-1,-4,0,13,24,
O=C(/C=C/c1ccco1)NCc1cccc(CNC(=O)/C=C/c2ccco2)c1,74*,2,4,0,82*,16,AlphaScreen DR=>6.5
COC(=O)c1cccc(NC(=O)CCOc2ccccc2)c1,51*,-1,-11,0,0,7,
COc1cc([N+](=O)[O-])ccc1-c1ccc(/C=C2/N=C(N)SC2=O)o1,23,-1,0,0,/,/,
Clc1cccc(CN2CCN(C3CCCCCC3)CC2)c1,69*,-1,1,0,-5,-6,
O=C(Nc1n[nH]c(=S)s1)c1c(F)cccc1Cl,-3,-1,-33,0,/,/,
CCc1ccc(NC(=O)c2ccc(F)c(S(=O)(=O)NCc3ccc(C)cc3)c2)cc1,-6,2,-4,0,/,/,
O=C(O)CCCC[C@@H]1SC[C@@H]2NC(=O)N[C@@H]21,122*,0,/,-1,124*,100*,
C=CCN(c1ccccc1)S(=O)(=O)c1ccc2[nH]cc(C(=O)O)c(=O)c2c1,57*,0,6,0,12,-4,
Clc1cccc(Cl)c1OCCCn1ccnc1,52*,1,-2,0,1,1,
Cc1ccc(C)c(NS(=O)(=O)c2ccc(NS(C)(=O)=O)cc2)c1,-6,-1,6,0,/,/,
COC(=O)CCNc1nncc(-c2ccccc2C)n1,15,-2,-1,0,/,/,
NS(=O)(=O)c1ccc(CNc2ccc3ncc(-c4cccc(C(=O)O)c4)n3n2)cc1,69*,1,0,0,9,11,
CC(=O)N(Cc1cccnc1)Cc1cc2ccccc2[nH]c1=O,-15,0,-2,0,/,/,
COCCNC1CCN(CCc2ccc(Cl)cc2)CC1,7,0,0,0,/,/,

# Screens (PubChem)
